# Measured values published in the supplement of paper PMC10849652.
# The full data set covers some 7,900 targets. This sample favours those with a hit. About 0.6% of all pairs of compound and target were hits. Values without a mark were called inactive.
# How the values were obtained:
# Test in all cases: log2 fold change, soluble protein after heating vs DMSO (PISA); higher = thermal stabilisation; K562 cells, 10 uM, 30 min; active = over 0.2 and 3.5 SD of the protein, either way, in both replicates (recomputed)
# IRAK-1-4 Inhibitor I = compound: C1COCCN1CCN2C3=CC=CC=C3N=C2NC(=O)C4=CC(=CC=C4)[N+](=O)[O-] [IRAK-1-4 Inhibitor I]
# In short: (§1)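 For each measurement, 10 μM compound was applied for 30 min to K562 cells at 2×10^6 cells/mL. Aliquots were heated for 3 min across 48°C-58°C, pooled, and extracted in PBS with 0.5% NP-40 at 4°C; the supernatant after 21,000xg for 90 min was soluble protein. This was quantified by TMTpro 16plex LC-MS/MS with channel sums equalised, and thermal stability was reported relative to control samples from duplicates, on a log2 fold-change scale.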
# ibrutinib = compound: C=CC(=O)N1CCC[C@@H](n2nc(-c3ccc(Oc4ccccc4)cc3)c3c(N)ncnc32)C1 [ibrutinib]
# In short: as §1
# [1] = compound: CC(=O)c1cnc2ccc(-c3cc(Cl)c(O)c(Cl)c3)nc2c1N[C@H]1CC[C@H](CN(C)C)CC1
# In short: as §1
# ralimetinib = compound: CC(C)(C)Cn1c(N)nc2ccc(-c3[nH]c(C(C)(C)C)nc3-c3ccc(F)cc3)nc21 [ralimetinib]
# In short: as §1
# [2] = compound: CC(C)(O)CC(=O)NCCn1ccc2ncnc(Nc3ccc(Oc4cccc(C(F)(F)F)c4)c(Cl)c3)c21
# In short: as §1
# [3] = compound: CC(C)C1=C2N=C(C=C(N2N=C1)NCC3=CC=CC=C3)NCCCCCCN
# In short: as §1
# [4] = compound: CC(C)C[C@@H](C=O)NC(=O)[C@H](CC(C)C)NC(=O)[C@H](CC(C)C)NC(=O)OCc1ccccc1
# In short: as §1
# pinometostat = compound: CC(C)N(C[C@H]1O[C@@H](n2cnc3c(N)ncnc32)[C@H](O)[C@@H]1O)[C@H]1C[C@@H](CCc2nc3cc(C(C)(C)C)ccc3[nH]2)C1 [pinometostat]
# In short: as §1
# [5] = compound: CC1=C(C(CC(=O)N1)C2=CC=C(C=C2)C(F)(F)F)C(=O)NC3=C(C=C4C(=C3)C=NN4)F
# In short: as §1
# [6] = compound: CC1=C(C2=C(C=C1)C(=O)C3=CC=CC=C3N2CCCN)C
# In short: as §1
# [7] = compound: CC1=C(C=C(C=C1)NC(=O)C2=CC(=CC=C2)C(C)(C)C#N)NC3=CC4=C(C=C3)N=CN(C4=O)C
# In short: as §1
# [8] = compound: CC1=C(C=C(C=C1)NC(=O)C2=CC(=CC=C2)N(C)C)NC(=O)C3=CC=C(C=C3)O
# In short: as §1
# [9] = compound: CC1=CC=C(C=C1)SC2=C3C=C(SC3=CN=C2)C(=O)N
# In short: as §1
# [10] = compound: CC1=NC(=CC=C1)C2=C(N=C(N2)C(C)(C)C)C3=CC4=NC=CN=C4C=C3
# In short: as §1
# Nexturastat A = compound: CCCCN(Cc1ccc(C(=O)NO)cc1)C(=O)Nc1ccccc1 [Nexturastat A]
# In short: as §1
# vemurafenib = compound: CCCS(=O)(=O)Nc1ccc(F)c(C(=O)c2c[nH]c3ncc(-c4ccc(Cl)cc4)cc23)c1F [vemurafenib]
# In short: as §1
# [11] = compound: CCCS(=O)(=O)Nc1ccc(F)c(C(=O)c2c[nH]c3ncc(Cl)cc23)c1F
# In short: as §1
# [12] = compound: CCCc1cc(C)[nH]c(=O)c1CNC(=O)c1cc(-c2ccnc(N3CCN(C)CC3)c2)cc2c1cnn2C(C)C
# In short: as §1
# givinostat = compound: CCN(CC)Cc1ccc2cc(COC(=O)Nc3ccc(C(=O)NO)cc3)ccc2c1 [givinostat]
# In short: as §1
# barasertib = compound: CCN(CCCOc1ccc2c(Nc3cc(CC(=O)Nc4cccc(F)c4)[nH]n3)ncnc2c1)CCOP(=O)(O)O [barasertib]
# In short: as §1
# Sequence of UniProt O43913 (O43913 whole entry, looked up): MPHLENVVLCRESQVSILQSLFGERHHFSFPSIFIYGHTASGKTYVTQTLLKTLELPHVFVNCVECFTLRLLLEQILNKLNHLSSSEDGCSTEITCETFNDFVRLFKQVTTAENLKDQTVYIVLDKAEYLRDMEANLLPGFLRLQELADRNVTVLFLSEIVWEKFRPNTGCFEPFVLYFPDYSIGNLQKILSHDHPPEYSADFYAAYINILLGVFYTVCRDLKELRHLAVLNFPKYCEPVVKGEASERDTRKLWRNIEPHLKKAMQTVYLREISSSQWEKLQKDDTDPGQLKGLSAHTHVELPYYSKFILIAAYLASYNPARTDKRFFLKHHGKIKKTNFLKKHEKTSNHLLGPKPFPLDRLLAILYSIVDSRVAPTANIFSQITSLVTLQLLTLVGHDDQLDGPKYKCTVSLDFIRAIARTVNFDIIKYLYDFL
# Sequence of UniProt Q8NI08 (Q8NI08 whole entry, looked up): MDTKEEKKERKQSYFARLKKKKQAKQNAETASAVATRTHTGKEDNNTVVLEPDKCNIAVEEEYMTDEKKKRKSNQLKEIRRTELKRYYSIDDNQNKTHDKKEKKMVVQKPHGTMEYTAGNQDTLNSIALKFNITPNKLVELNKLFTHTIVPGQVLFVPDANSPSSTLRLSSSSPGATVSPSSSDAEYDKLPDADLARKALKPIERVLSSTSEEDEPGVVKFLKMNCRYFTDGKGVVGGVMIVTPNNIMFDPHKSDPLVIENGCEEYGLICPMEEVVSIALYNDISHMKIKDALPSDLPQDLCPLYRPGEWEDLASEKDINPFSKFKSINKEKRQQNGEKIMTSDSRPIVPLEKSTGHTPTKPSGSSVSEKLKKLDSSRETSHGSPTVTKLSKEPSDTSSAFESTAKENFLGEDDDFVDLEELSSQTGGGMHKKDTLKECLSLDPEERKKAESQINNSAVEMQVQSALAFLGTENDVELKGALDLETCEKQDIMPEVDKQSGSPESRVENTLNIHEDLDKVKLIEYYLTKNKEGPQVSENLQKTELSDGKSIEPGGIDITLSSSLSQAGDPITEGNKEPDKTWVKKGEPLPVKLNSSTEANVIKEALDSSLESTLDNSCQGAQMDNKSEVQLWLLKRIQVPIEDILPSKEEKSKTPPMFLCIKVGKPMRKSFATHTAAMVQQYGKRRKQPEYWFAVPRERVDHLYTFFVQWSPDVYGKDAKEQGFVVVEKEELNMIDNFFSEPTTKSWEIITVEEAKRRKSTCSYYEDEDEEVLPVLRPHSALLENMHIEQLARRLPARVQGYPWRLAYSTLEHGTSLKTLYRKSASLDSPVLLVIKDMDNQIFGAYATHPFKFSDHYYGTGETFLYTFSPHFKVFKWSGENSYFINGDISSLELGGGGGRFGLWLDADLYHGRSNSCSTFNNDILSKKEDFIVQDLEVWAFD
# Sequence of UniProt P43246 (P43246 whole entry, looked up): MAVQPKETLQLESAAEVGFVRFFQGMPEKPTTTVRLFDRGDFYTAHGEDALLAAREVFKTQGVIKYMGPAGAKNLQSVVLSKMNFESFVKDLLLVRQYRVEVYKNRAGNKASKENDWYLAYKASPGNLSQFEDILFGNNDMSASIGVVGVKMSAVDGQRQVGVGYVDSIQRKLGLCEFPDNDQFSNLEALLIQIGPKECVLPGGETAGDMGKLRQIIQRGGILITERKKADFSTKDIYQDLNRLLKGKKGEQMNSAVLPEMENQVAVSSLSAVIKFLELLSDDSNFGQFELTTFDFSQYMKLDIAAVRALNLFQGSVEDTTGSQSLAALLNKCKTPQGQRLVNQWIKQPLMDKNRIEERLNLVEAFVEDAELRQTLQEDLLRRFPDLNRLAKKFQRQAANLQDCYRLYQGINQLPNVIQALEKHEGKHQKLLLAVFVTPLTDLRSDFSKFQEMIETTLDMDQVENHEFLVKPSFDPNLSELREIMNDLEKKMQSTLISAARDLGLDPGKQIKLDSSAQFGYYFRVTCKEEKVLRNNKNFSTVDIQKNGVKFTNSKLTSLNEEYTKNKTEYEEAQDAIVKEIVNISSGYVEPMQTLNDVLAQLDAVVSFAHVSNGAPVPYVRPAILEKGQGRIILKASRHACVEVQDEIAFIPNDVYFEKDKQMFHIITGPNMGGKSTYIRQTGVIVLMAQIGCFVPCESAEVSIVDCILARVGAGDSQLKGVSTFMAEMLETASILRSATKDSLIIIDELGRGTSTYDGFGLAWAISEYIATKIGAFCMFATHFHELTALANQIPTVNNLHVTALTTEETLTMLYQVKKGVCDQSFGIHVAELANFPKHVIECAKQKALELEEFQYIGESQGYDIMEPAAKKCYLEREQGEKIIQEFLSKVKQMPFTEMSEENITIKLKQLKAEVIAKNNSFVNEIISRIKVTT
# Sequence of UniProt Q92692 (Q92692 whole entry, looked up): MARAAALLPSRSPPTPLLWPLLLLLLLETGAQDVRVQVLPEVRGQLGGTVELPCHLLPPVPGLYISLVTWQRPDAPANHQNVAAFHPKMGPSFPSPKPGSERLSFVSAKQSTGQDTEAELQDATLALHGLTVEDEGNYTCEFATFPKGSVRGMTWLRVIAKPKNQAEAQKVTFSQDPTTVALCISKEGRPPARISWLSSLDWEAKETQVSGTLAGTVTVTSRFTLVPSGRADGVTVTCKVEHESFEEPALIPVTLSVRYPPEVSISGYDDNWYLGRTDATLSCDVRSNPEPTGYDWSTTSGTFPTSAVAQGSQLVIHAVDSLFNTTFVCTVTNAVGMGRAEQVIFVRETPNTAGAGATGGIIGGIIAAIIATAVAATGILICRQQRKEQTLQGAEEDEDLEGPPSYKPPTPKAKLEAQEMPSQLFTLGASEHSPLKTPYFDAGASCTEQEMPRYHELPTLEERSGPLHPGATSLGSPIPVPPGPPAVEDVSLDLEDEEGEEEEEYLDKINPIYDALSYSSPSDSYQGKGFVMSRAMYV
# Sequence of UniProt Q4G0T1 (Q4G0T1 whole entry, looked up): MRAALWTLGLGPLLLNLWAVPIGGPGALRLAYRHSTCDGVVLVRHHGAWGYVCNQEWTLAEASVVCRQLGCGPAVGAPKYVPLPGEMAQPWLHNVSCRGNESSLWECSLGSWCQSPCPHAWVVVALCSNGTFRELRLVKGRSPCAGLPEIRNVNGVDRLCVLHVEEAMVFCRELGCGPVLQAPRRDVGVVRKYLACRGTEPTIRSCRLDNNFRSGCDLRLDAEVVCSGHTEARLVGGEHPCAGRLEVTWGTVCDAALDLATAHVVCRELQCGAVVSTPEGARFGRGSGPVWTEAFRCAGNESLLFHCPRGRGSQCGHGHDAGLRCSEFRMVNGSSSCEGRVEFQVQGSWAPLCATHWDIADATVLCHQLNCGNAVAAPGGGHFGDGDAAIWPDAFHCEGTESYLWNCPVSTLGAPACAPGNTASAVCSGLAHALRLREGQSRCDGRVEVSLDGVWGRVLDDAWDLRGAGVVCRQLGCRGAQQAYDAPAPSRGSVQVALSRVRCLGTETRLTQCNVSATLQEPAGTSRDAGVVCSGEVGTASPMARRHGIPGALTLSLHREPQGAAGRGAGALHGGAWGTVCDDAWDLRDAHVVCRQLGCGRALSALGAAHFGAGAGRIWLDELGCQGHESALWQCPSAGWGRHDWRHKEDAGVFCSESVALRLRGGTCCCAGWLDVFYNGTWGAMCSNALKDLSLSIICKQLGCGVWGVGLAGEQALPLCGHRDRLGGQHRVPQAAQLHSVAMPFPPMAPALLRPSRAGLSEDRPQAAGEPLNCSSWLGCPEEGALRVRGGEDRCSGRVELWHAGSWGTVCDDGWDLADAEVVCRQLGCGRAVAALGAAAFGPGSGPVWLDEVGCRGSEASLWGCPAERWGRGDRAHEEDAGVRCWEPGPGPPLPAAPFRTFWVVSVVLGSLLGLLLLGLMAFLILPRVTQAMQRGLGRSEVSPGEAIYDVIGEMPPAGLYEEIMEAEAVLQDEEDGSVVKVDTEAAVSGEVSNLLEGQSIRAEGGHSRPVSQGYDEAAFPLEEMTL
# Sequence of UniProt P40261 (P40261 whole entry, looked up): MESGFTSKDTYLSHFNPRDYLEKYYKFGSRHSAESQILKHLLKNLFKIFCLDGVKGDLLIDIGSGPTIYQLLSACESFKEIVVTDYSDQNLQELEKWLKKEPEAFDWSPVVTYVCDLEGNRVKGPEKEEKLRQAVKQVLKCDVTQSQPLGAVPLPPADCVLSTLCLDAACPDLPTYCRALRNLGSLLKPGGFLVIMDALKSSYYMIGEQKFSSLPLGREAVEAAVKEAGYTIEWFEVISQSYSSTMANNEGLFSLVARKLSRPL
# Sequence of UniProt Q8N5F7 (Q8N5F7 whole entry, looked up): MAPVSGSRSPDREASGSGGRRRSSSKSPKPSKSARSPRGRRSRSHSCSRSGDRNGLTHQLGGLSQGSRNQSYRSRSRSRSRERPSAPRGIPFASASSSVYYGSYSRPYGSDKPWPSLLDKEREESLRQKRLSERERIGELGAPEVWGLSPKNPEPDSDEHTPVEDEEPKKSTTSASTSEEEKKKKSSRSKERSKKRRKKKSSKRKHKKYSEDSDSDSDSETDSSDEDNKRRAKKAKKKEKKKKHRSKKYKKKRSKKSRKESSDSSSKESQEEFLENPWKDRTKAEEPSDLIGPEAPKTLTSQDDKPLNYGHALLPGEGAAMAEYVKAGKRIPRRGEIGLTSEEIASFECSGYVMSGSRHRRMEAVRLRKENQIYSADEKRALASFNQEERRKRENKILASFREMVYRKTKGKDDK
# Sequence of UniProt Q9BT67 (Q9BT67 whole entry, looked up): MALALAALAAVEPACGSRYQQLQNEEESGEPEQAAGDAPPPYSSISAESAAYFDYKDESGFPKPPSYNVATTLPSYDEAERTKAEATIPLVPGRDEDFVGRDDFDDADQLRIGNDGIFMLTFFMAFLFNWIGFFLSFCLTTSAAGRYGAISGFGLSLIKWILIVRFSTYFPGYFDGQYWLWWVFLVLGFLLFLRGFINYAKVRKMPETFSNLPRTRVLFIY
Target,log2 fold change (IRAK-1-4 Inhibitor I),log2 fold change (ibrutinib),log2 fold change [1],log2 fold change (ralimetinib),log2 fold change [2],log2 fold change [3],log2 fold change [4],log2 fold change (pinometostat),log2 fold change [5],log2 fold change [6],log2 fold change [7],log2 fold change [8],log2 fold change [9],log2 fold change [10],log2 fold change (Nexturastat A),log2 fold change (vemurafenib),log2 fold change [11],log2 fold change [12],log2 fold change (givinostat),log2 fold change (barasertib)
MSH2 (UniProt P43246),-0.024,-0.066,0.018,-0.031,-0.041,-0.019,0.023,-0.023,-0.015,0.357 (active),0.038,-0.067,0.017,0.066,-0.018,0.069,0.08,0.019,0.083,0.057
MORC3 (UniProt Q14149),0.021,-0.047,0.023,-0.024,-0.122,-0.051,0.002,-0.026,-0.039,0.595 (active),-0.02,-0.06,-0.025,0.059,-0.296,0.095,0.032,0.11,-0.193,0.102
NCAPD2 (UniProt Q15021),-0.101,-0.067,0.097,0.048,-0.151,-0.208,0.054,0.039,-0.012,-0.036,0.057,-0.032,0.012,-0.013,0.058,0.119,0.041,0.101,0.077,0.03
NUMA1 (UniProt Q14980),-0.107,-0.051,-0.123,0.149,0.073,-0.173,-0.02,0.202,-0.018,-0.58 (active),0.03,-0.029,-0.009,-0.073,0.262,0.02,0.005,0.132,0.092,0.005
MRPL50 (UniProt Q8N5N7),-0.036,0.052,0.036,0.315,-0.001,-0.014,-0.203,-0.01,0.04,0.16,-0.09,-0.04,0.175,-0.031,0.208,0.034,0.244,-0.058,0.05,-0.057
"NA, A0A2R8Y3M9",0.087,0.215,-0.207,-0.08,,,0.056,-0.001,0.253,,-0.126,0.546,0.225,0.178,,,-0.086,,,-0.138
NNMT (UniProt P40261),0.035,0.06,-0.028,,-0.026,-0.026,,0.276 (active),-0.002,-0.006,0.038,,0.012,0.039,-0.082,0.011,-0.001,-0.093,-0.076,-0.04
NEDD4L (UniProt Q96PU5),0.026,-0.002,-0.014,-0.293 (active),-0.01,-0.107,-0.059,0.027,-0.017,-0.084,0.015,-0.138,-0.046,0.01,-0.059,0.049,0.019,0.013,0.056,-0.021
MRPS26 (UniProt Q9BYN8),-0.09,0.008,0.007,-0.049,-0.143,0.03,0.137,0.037,,-0.133,0.021,-0.083,0.002,-0.03,0.075,-0.004,0.049,-0.056,0.098,0.026
MYO19 (UniProt Q96H55),0.014,-0.11,0.168,0.115,0.079,-0.06,0.176,0.014,-0.198,,,0.069,0.091,-0.054,0.382,-0.082,0.554 (active),,0.143,0.039
OGFOD2 (UniProt Q6N063),0.016,-0.023,-0.102,0.011,-0.031,-0.079,0.002,0.025,-0.001,-0.073,,-0.007,,-0.091,0.117,0.001,,0.037,-0.041,0.059
NKAP (UniProt Q8N5F7),0,0.004,-0.218,0.033,0.105,-0.123,0.103,0.032,0.165,-0.022,,0.233,0.017,0.052,0.042,0.073,0.046,0.15,0.044,-0.165
ORC5 (UniProt O43913),0.024,-0.014,-0.306,0.015,,-0.134,0.005,0.128,-0.005,0.08,-0.193,-0.089,0,-0.038,,0.058,0.058,0.058,-0.009,0.025
NA isoform 3 (UniProt Q4G0T1),0.007,-0.1,-0.146,-0.118,,-0.022,0.155,-0.043,0.079,-0.109,-0.007,0.035,0.008,-0.057,,0.005,-0.077,-0.012,-0.009,0.179
NECTIN2 isoform 2 (UniProt Q92692),-0.018,0.047,0.03,0.081,0.1,0.059,0.008,-0.008,0,,-0.037,0.011,,-0.104,0.17,0.033,,-0.028,0.054,0.005
NCOA7 (UniProt Q8NI08),0.017,-0.056,-0.075,0.052,-0.005,-0.088,0.072,0.019,-0.033,-0.009,0.068,-0.045,0.015,0.016,0.012,0.008,-0.005,0.024,0.045,0.009
NDFIP1 (UniProt Q9BT67),-0.135,-0.083,0.146,0.084,-0.401,-1.2 (active),0.302,0.048,0.241,0.152,-0.366,-0.125,,-0.1,0.048,0.268,,-0.15,-0.046,-0.011
